In PubChem BioAssay (EPA / NIEHS):
Calls of active or inactive are those of the source. How the source made its calls: active means hit-call score of the fitted dose curve at least 0.9, where 1 is the maximum; inactive means score below 0.9.

Key:
[1] = ATG_CRE_CIS: Attagene CIS-FACTORIAL HepG2 Assay for human cAMP Responsive Element (CRE) binding protein 3 (AID 2282926); conditions: HepG2 CRE cis-reporter, Attagene multiplexed mRNA; actives raise or lower the signal
Summary of the method: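 Human liver HepG2, transient MRTU transfection, 24 h compound exposure. Total RNA → oligo(dT) RT → PCR → 6-FAM primer extension → HpaI cut → CE. Activity called both directions vs DMSO.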

[2] = biological target: CCAAT/enhancer-binding protein beta (Homo sapiens) (UniProt P17676); assay: ATG_C_EBP_CIS: Attagene CIS-FACTORIAL HepG2 Assay for human CCAAT/Enhancer Binding Protein (C/EBP) beta (AID 2282927); conditions: HepG2 Attagene cis-factorial transcription factor reporter; actives raise or lower the signal
CCAAT/enhancer-binding protein beta (Homo sapiens), sequence (P17676 whole entry, looked up): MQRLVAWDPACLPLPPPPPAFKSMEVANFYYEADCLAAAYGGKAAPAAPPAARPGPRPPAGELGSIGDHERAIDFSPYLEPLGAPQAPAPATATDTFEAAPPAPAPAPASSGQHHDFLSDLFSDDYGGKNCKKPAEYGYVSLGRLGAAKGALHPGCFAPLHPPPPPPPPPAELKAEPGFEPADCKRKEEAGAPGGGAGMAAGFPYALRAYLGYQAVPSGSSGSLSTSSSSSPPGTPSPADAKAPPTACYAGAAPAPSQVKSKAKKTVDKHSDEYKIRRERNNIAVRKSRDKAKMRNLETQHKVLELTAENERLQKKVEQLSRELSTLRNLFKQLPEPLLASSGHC
Summary of the method: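 RT-PCR/capillary electrophoresis fluorescence of reporter mRNA, 24 h post-dose, in HepG2 cells carrying transfected cis-promoter reporter units. Bidirectional curve fitting against DMSO baseline captures gain or loss of signal.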

[3] = ATG_CMV_CIS: Attagene CIS-FACTORIAL HepG2 Assay for human CMV (Internal Marker) (AID 2282928); conditions: HepG2 CMV promoter reporter, transcription factor profiling; actives raise or lower the signal;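 further: endpoint acts as a background internal control marker rather than a target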
Summary of the method: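 HepG2 cells transiently transfected with multiple cis-regulated reporter units; 24 h compound exposure. Reporter mRNA quantified by RT-PCR, 6-FAM primer-extension labeling, HpaI digestion and capillary electrophoresis; bidirectional fitting against DMSO baseline.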

[4] = ATG_DR4_LXR_CIS: Attagene CIS-FACTORIAL HepG2 Assay for human Liver X Receptor (LXR), DR4 submotif (AID 2282929); conditions: HepG2 Attagene DR4 cis-reporter, mRNA transcription; actives raise or lower the signal
Summary of the method: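 HepG2, transient MRTU transfection, cis-element (DR4) promoter; 24 h compound exposure; total RNA → oligo(dT) RT → PCR → 6-FAM primer extension → HpaI cut → CE. Gain/loss vs DMSO, bidirectional fit.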

[5] = biological target: Aryl hydrocarbon receptor (Homo sapiens) (UniProt P35869); assay: ATG_Ahr_CIS: Attagene CIS-FACTORIAL HepG2 Assay for human Aryl Hydrocarbon Receptor (Ahr) (AID 2282930); conditions: HepG2 AhR cis-factorial reporter transcription; actives raise or lower the signal
Aryl hydrocarbon receptor (Homo sapiens), sequence (P35869 whole entry, looked up): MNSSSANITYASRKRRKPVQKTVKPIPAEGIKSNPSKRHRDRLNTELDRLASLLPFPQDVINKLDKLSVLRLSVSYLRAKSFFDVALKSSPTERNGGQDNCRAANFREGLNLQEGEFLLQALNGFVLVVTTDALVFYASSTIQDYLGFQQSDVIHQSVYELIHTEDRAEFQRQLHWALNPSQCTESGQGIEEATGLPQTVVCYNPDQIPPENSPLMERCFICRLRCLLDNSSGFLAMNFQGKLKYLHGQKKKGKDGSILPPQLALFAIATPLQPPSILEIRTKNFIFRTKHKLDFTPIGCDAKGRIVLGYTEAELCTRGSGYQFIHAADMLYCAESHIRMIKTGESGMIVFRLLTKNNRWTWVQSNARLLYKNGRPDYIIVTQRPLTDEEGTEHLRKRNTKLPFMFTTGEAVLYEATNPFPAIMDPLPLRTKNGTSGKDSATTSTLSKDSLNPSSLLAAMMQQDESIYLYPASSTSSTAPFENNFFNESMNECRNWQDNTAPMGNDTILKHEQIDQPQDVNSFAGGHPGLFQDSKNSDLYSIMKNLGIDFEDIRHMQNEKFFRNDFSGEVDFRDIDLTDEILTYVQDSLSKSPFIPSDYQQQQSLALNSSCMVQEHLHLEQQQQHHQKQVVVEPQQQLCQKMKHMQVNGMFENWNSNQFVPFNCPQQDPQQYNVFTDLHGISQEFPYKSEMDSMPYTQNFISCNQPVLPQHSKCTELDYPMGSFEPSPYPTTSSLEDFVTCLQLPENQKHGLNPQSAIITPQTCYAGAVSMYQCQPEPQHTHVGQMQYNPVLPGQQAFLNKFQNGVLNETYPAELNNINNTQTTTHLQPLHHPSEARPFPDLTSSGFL
Summary of the method: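 HepG2 cells transiently transfected with cis-element-driven multiplexed reporter transcription units; endogenous transcription factor activity measured as reporter mRNA 24 h after dosing. RT-PCR, 6-FAM labelling, HpaI digestion, capillary electrophoresis; bidirectional fitting versus DMSO baseline.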

[6] = ATG_AP_1_CIS: Attagene CIS-FACTORIAL HepG2 Assay for human Activator Protein 1 (AP-1) (AID 2282931); conditions: HepG2 Attagene cis-factorial AP-1 reporter mRNA; actives raise or lower the signal
Summary of the method: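 Transient MRTU transfection of HepG2 → 24 h chemical treatment → RNA isolation, RT-PCR, 6-FAM labelling, HpaI digest → capillary electrophoresis. Fit: bidirectional, DMSO negative control.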

[7] = ATG_AP_2_CIS: Attagene CIS-FACTORIAL HepG2 Assay for human Activator Protein 2 (AP-2) (AID 2282932); conditions: HepG2 AP-2 cis-reporter, Attagene transcription factor profiling; actives raise or lower the signal
Summary of the method: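 HepG2 cells were transiently transfected with multiple cis-promoter reporter transcription units and dosed for 24 h. Reporter mRNA was measured by RT-PCR with capillary electrophoresis fluorescence; bidirectional fits relative to DMSO baseline.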

[8] = ATG_BRE_CIS: Attagene CIS-FACTORIAL HepG2 Assay for human Bone Morphogenetic Protein (BMP) Response Element (BRE) (AID 2282933); conditions: HepG2 BMP response element reporter, Attagene transcription factor profiling; actives raise or lower the signal
Summary of the method: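 Transient MRTU transfection of human HepG2 liver cells; 24 h compound treatment; total RNA isolated, reverse-transcribed, PCR-amplified, 6-FAM labelled, HpaI-cut, capillary electrophoresis. DMSO = negative control/baseline, bidirectional fit.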

[9] = biological target: Retinoic acid receptor alpha (Homo sapiens) (UniProt P10276); assay: ATG_DR5_RAR_CIS: Attagene CIS-FACTORIAL HepG2 Assay for human Retinoic Acid Receptor Alpha (RARE), DR5 submotif (AID 2282934); conditions: HepG2 Attagene cis-factorial RARE DR5 reporter, mRNA; actives raise or lower the signal
Retinoic acid receptor alpha (Homo sapiens), sequence (P10276 whole entry, looked up): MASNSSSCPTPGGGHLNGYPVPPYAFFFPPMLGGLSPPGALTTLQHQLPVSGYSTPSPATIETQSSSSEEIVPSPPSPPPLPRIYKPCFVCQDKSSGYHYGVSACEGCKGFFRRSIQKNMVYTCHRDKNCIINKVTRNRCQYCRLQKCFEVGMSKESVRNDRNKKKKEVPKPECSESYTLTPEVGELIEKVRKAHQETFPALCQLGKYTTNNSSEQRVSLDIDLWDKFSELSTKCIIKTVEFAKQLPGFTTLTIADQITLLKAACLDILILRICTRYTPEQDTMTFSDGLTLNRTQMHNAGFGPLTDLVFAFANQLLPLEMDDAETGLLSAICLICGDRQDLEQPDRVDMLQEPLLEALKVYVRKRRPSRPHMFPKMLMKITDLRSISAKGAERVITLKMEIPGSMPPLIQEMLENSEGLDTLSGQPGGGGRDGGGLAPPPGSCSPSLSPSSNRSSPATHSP
Summary of the method: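 HepG2 cells transiently transfected with multiplexed reporter units under cis (DR5 RARE) promoters, so endogenous transcription factor activity is measured. After 24 h compound exposure, reporter mRNA is quantified by RT-PCR with fluorescent labelling and capillary electrophoresis; bidirectional fitting versus DMSO.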

[10] = biological target: Transcription factor E2F1 (Homo sapiens) (UniProt Q01094); assay: ATG_E2F_CIS: Attagene CIS-FACTORIAL HepG2 Assay for human E2F Transcription Factor 1 (AID 2282935); conditions: HepG2 Attagene cis-reporter, E2F reporter RNA transcripts; actives raise or lower the signal
Transcription factor E2F1 (Homo sapiens), sequence (Q01094 whole entry, looked up): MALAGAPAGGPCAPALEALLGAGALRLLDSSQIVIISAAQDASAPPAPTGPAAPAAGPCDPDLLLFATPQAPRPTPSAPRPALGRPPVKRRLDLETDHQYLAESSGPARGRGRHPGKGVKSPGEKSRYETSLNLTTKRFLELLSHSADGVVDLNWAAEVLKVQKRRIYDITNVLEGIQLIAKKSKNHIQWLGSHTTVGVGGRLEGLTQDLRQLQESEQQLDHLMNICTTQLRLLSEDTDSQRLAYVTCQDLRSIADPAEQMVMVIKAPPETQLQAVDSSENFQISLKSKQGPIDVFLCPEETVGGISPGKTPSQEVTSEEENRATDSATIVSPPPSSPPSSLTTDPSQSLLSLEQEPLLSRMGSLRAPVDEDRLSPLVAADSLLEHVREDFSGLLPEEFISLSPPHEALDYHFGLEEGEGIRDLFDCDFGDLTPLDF
Summary of the method: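 HepG2 cells transiently transfected with multiplexed cis-element reporter units, dosed for 24 h. Reporter mRNA measured by RT-PCR, 6-FAM primer-extension labeling, HpaI digestion and capillary electrophoresis; bidirectional fit versus DMSO baseline.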

[11] = ATG_E_Box_CIS: Attagene CIS-FACTORIAL HepG2 Assay for human Enhancer Box (E-box) (AID 2282936); conditions: HepG2 E-box cis-reporter transcription, actives raise or lower the signal
Summary of the method: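 HepG2 cells transiently transfected with multiplexed cis-element reporter units sensing endogenous transcription factor activity; 24 h compound exposure. Reporter mRNA measured by RT-PCR, 6-FAM primer extension, HpaI digestion and capillary electrophoresis; bidirectional fit versus DMSO.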

[12] = ATG_M_61_CIS: Attagene CIS-FACTORIAL HepG2 Assay for M61 Transcription Factor (Internal Marker) (AID 2282937); conditions: HepG2 Attagene CIS-FACTORIAL M61 internal marker reporter; actives raise or lower the signal
Summary of the method: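 Human liver HepG2, transient MRTU transfection (cis promoter elements), 24 h compound. Total RNA → oligo(dT) RT → PCR → FAM label → HpaI → CE. Internal background marker; bidirectional fitting, DMSO = baseline.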

[13] = ATG_EGR_CIS: Attagene CIS-FACTORIAL HepG2 Assay for human Early Growth Response 1 (EGR1) (AID 2282938); conditions: HepG2 Attagene CIS-FACTORIAL EGR reporter mRNA; actives raise or lower the signal
Summary of the method: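 Transient transfection of human HepG2 with multiple cis-regulated reporter units, chemical exposure 24 h, total RNA isolated. Reverse transcription, PCR, fluorescent labelling and capillary electrophoresis quantify reporter transcripts; activity fitted bidirectionally against DMSO.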

[14] = ATG_M_19_CIS: Attagene CIS-FACTORIAL HepG2 Assay for M19 Transcription Factor (Internal Marker) (AID 2282939); conditions: HepG2 Attagene CIS-FACTORIAL M19 internal marker reporter; actives raise or lower the signal
Summary of the method: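 Transfect HepG2 with MRTU reporter library → dose chemical, 24 h → isolate total RNA, reverse-transcribe with oligo(dT) → PCR, 6-FAM label, HpaI cut (2 h, 37 C) → capillary electrophoresis. Bidirectional fit vs DMSO.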

[15] = ATG_ERE_CIS: Attagene CIS-FACTORIAL HepG2 Assay for Estrogen Response Element (ERE) (AID 2282940); conditions: HepG2 ERE cis-reporter, Attagene RNA transcript; actives raise or lower the signal
Summary of the method: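 Transient MRTU transfection of human HepG2; cis-element promoters; 24 h dosing; total RNA → RT (oligo dT) → PCR → 6-FAM primer extension → HpaI digest → CE fluorescence. Bidirectional fit, DMSO baseline.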

[16] = ATG_Ets_CIS: Attagene CIS-FACTORIAL HepG2 Assay for human Erythroblast Transformation Specific (ETS) (AID 2282941); conditions: HepG2 ETS cis-reporter transcription, actives raise or lower the signal
Summary of the method: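 HepG2 cells transiently transfected with cis-promoter reporter transcription units were dosed for 24 h; reporter mRNA was measured by RT-PCR, 6-FAM primer extension, HpaI digestion and capillary electrophoresis, with bidirectional fitting against DMSO baseline.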

[17] = biological target: Hepatocyte nuclear factor 3-beta (Homo sapiens) (UniProt Q9Y261); assay: ATG_FoxA2_CIS: Attagene CIS-FACTORIAL HepG2 Assay for human Forkhead box A2 (FOXA2) (AID 2282942); conditions: HepG2 cis-reporter transcription factor activity, 24 h; actives raise or lower the signal
Hepatocyte nuclear factor 3-beta (Homo sapiens), sequence (Q9Y261 whole entry, looked up): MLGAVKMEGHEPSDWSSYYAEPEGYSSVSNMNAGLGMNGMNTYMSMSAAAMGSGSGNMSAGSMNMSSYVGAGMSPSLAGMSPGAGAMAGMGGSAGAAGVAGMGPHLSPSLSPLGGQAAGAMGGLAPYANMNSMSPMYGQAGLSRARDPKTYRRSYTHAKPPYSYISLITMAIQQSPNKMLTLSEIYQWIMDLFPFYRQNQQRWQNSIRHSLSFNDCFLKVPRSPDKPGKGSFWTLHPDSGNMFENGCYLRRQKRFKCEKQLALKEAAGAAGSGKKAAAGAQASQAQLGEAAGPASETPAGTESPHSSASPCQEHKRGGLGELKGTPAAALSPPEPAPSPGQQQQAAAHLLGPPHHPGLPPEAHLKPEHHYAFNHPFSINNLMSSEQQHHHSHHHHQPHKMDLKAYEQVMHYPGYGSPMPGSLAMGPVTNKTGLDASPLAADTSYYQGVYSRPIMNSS
Summary of the method: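 Transient MRTU transfection of HepG2 liver cells; 24 h treatment; total RNA → oligo(dT) RT → PCR → FAM primer extension → HpaI cut → CE. Bidirectional fit vs DMSO.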

[18] = ATG_FoxO_CIS: Attagene CIS-FACTORIAL HepG2 Assay for human Forkhead box O (FoxO) (AID 2282943); conditions: HepG2 Attagene cis-reporter, FoxO element, mRNA; actives raise or lower the signal
Summary of the method: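 HepG2 cells transiently transfected with cis-promoter-driven multiple reporter transcription units; 24 h after chemical dosing, reporter mRNA quantified by RT-PCR, fluorescent primer extension, HpaI digestion and capillary electrophoresis. Bidirectional fitting versus DMSO baseline.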

[19] = ATG_GATA_CIS: Attagene CIS-FACTORIAL HepG2 Assay for human GATA Binding Protein (AID 2282944); conditions: HepG2 GATA cis-element reporter, Attagene multiplex mRNA; actives raise or lower the signal
Summary of the method: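 Transient MRTU transfection, HepG2, 24 h compound exposure. Total RNA → oligo(dT) RT → PCR → 6-FAM primer extension → HpaI cut → CE. Bidirectional fit vs DMSO.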

[20] = ATG_GLI_CIS: Attagene CIS-FACTORIAL HepG2 Assay for human Zinc Finger Protein GLI1 (AID 2282945); conditions: HepG2, Attagene cis-factorial reporter mRNA, GLI element; actives raise or lower the signal
Summary of the method: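 HepG2 cells transiently transfected with cis-promoter multiplexed reporter units report endogenous transcription factor activity. After 24 h chemical exposure, reporter mRNA was quantified by RT-PCR, 6-FAM labelling, HpaI digestion and capillary electrophoresis, with bidirectional fitting against DMSO.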

Measured: AC50

O=C(Nc1ccccc1)c1ccccc1O
active: [2] 53.4 µM | [5] 19.1 µM | [6] 27 µM | [8] 30.7 µM | [15] 63.1 µM | [16] 100 µM
inactive: [1] | [3] | [4] | [7] | [9] | [10] | [11] | [12] | [13] | [14] | [17] | [18] | [19] | [20]

O=C1C=CC(=O)O1
inactive: [1] | [2] | [3] | [4] | [5] | [6] | [7] | [8] | [9] | [10] | [11] | [12] | [13] | [14] | [15] | [16] | [18] | [19] | [20]

NC(=O)C1CO1 (stereo not drawn)
inactive: [1] | [2] | [3] | [4] | [5] | [6] | [7] | [8] | [9] | [10] | [11] | [12] | [13] | [14] | [15] | [16] | [17] | [18] | [19] | [20]

[Cl][Nd]([Cl])[Cl]
inactive: [1] | [2] | [3] | [4] | [5] | [6] | [7] | [8] | [9] | [10] | [11] | [12] | [13] | [14] | [15] | [16] | [18] | [19] | [20]

O=S1(=O)OC(c2ccc(O)cc2)(c2ccc(O)cc2)c2ccccc21
inactive: [1] | [2] | [3] | [4] | [6] | [7] | [8] | [9] | [10] | [11] | [12] | [13] | [14] | [16] | [17] | [18] | [19] | [20]
active: [5] 34.9 µM | [15] 53.4 µM

c1c[nH]cn1
inactive: [1] | [2] | [3] | [4] | [5] | [6] | [7] | [8] | [9] | [10] | [11] | [12] | [13] | [14] | [15] | [16] | [17] | [18] | [20]

O=C1c2ccccc2C(=O)C1c1nc2ccccc2c(Br)c1O
inactive: [1] | [2] | [3] | [4] | [6] | [7] | [9] | [10] | [11] | [12] | [13] | [14] | [16] | [18] | [20]
active: [5] 0.388 µM | [8] 100 µM | [15] 6.37 µM | [17] 1.26 µM

CCC(CC)C(=O)O
inactive: [1] | [2] | [3] | [4] | [5] | [6] | [7] | [8] | [9] | [10] | [11] | [12] | [13] | [14] | [15] | [16] | [18] | [20]

COC=O
inactive: [1] | [2] | [3] | [4] | [5] | [6] | [7] | [8] | [9] | [10] | [11] | [12] | [13] | [14] | [15] | [16] | [17] | [18] | [19] | [20]

O=C(O)c1cc(Cl)cc([N+](=O)[O-])c1Cl
inactive: [1] | [2] | [3] | [4] | [5] | [6] | [7] | [8] | [9] | [10] | [11] | [12] | [13] | [14] | [15] | [16] | [17] | [18] | [20]
